Source: PubChem
An excerpt weighted towards active compounds, which were near 3.5% of everything screened.
mHTT CaM bind: mutant huntingtin-calmodulin interaction inhibitors – biochemical, AlphaScreen, primary screen | AlphaScreen His-mHTT/GST-CaM binding, luminescence | P42858 | AID 1671202, 2021 | actives 3.6% (n = 190,000) | inhibition, % at 15 µM;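 also: 0% = both proteins with DMSO and 100% = one protein alone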
Pf apPOL inh: Pf-apPOL inhibitors, biochemical, fluorescence | Plasmodium falciparum apicoplast DNA polymerase (apPOL) | Recombinant Pf-apPOL, molecular beacon fluorescence, 1.5 h | inhibition, % at 10 µM | actives 0.25% (n = 210,000)
Active calls of the source: *; i = inactive; . = no result shown; + = active, no number; ! = a repeat was not active. Rule as the data show it: active = inhibition above about 50%; inactive = the rest.

SMILES | mHTT CaM bind | Pf apPOL inh
OCc1nc2ccccc2n1Cc1ccc(Cl)c(Cl)c1 | 72.7* | 1.3
COc1cc(/C=C2\C(=O)Nc3ccc(Br)cc32)cc(Br)c1OC | 59.0* | -4.8
COc1cccc(C(=O)N2[C@@H](C(C)C)COc3cc(Br)ccc3S2(=O)=O)c1 | -14.1 | 2.3
CCN1CCN(C(=O)C2CCN(c3nc4ccc(-c5ccsc5)nc4s3)CC2)CC1 | 66.6* | 0.5
COc1ccc(C(CC(=O)O)c2ccccc2)cc1 (stereo unspecified) | -1.1 | -4.0
COc1ccc(C)cc1NC(=O)CCN1C(=O)c2ccccc2C1=O | 3.4 | -0.3
Cc1cc2[nH]c(C(=O)Nc3c(F)cccc3F)c(CN3CCCC3)c2s1 | 56.0* | 2.7
O=C(Nc1ccccc1Br)N1CCCC1c1ccc(F)cc1 (stereo unspecified) | -17.4 | -7.5
Cn1ccc2c(-c3ccc4[nH]ccc4c3)cc3c(c21)C1CCC3O1 (stereo unspecified) | 55.9* | 0.0
COc1ccc(S(=O)(=O)N(CC(=O)NC(C)C)c2cc(Cl)ccc2OC)cc1OC | 20.6 | -4.0
CC(/C=C/c1ccc(F)cc1)=C\C(=O)O | -0.6 | -4.1
CCN(C(=O)CN1C(=O)c2ccccc2C1=O)c1ccccc1 | 98.1* | -1.4
O=C(c1ccc2c(c1)OCO2)N1CCc2nc[nH]c2C1 | 7.2 | -1.2
CCNC(=O)C1Cc2ccccc2N2CCN(c3ccccc3OC)CC12 (stereo unspecified) | 9.1 | 0.6
Cc1ccc(Cn2c(=O)c(CCC(=O)NC3CC3)nc3ccccc32)cc1 | 0.0 | -3.5
Cc1ccc(O)c(N=Cc2cccc([N+](=O)[O-])c2O)c1 | 20.0 | -1.0
Cc1noc(C2CCCCN2Cc2nc(-c3cccnc3)no2)n1 (stereo unspecified) | -1.5 | -3.4
COc1ccc(NC(=O)N2CCC3(CC2)NC(=O)c2ccccc2N3C)c(C)c1 | 0.2 | -4.4
COc1ccc(C2=C/C(=C\c3ccc(C)c(OC)c3)C(=O)O2)c(OC)c1 | -10.0 | 9.2
COc1ccc(CC(=O)Nc2ccc3c(c2)Cc2ccccc2-3)cc1OC | -2.6 | -2.2
COc1ccc(NCc2ccc(C)cc2C)cc1OC | 82.9* | 1.2
CCOc1cccc(=NCc2ccccc2)c2c(C)[nH]c(C)c12 | 76.0* | -0.5
O=C1NC(=O)N(Cc2ccco2)C(=O)/C1=C/c1cn(Cc2cccc(F)c2)c2ccccc12 | 9.0 | 3.7
Cc1cc(=O)n2[nH]c(N)nc2n1 | -9.3 | .
Cc1ccnc(NC(c2cccc(O)c2)c2ccc3ccc(C)nc3c2O)c1 (stereo unspecified) | 93.0* | -4.9
SMILES | mHTT CaM bind | Pf apPOL inh
O=C(Cc1ccccc1F)N1CCc2[nH]cnc2C1c1ccccc1 (stereo unspecified) | 7.3 | -4.9
CCc1cccc(NC(=O)N2CCc3nc4cc(-c5ccccc5)[nH]n4c(=O)c3C2)c1 | -6.7 | -5.1
CCCC(=O)NC(c1ccco1)c1cc(Cl)c2cccnc2c1O (stereo unspecified) | 43.0 | 12.9
CC1=C(C(=O)Nc2c(C)cccc2C)C2(CCCCCC2)OC1=O | -4.3 | -2.3
CC(=O)C1=C(C)NC(SCC(=O)c2ccc(F)cc2)=C(C#N)C1c1cccc([N+](=O)[O-])c1 (stereo unspecified) | 38.0 | 0.3
COc1ccc(CN2CCc3nc(N4CCN(c5ncccn5)CC4)ncc3C2)cc1 | 100.2* | -3.5
COc1ccc(-c2cc(-c3ccccc3)nc(N)c2C#N)cc1 | -12.5 | -4.8
COc1cc(S(=O)(=O)n2nnc3ccccc32)ccc1Cl | 88.0*! | -8.9
CN1c2cc(F)ccc2C(=O)NC12CCN(C(=O)Nc1ccc3c(c1)OCO3)CC2 | 4.9 | -3.5
CC1=CC(=O)C(C(C)C)=C/C1=N\Oc1c([N+](=O)[O-])cc(Cl)cc1[N+](=O)[O-] | + | -0.3
O=C1NN(c2ccc(Br)cc2)C(=O)/C1=C/c1cc([N+](=O)[O-])c(Cl)cc1Cl | 95.0* | -3.2
Cc1ccc2nc(NC(=O)C3CC(=O)N(CCc4c[nH]c5ccc(F)cc45)C3)sc2c1 (stereo unspecified) | 91.2* | -1.2
COc1ccc(OC)c(NC(=O)c2c(NCc3ccc(OC)c(OC)c3)sc3c2CCC3)c1 | 52.0* | -16.8
O=[N+]([O-])c1ccc2oc3c(c2c1)CCCC3 | -4.1 | -3.0
Cc1cc2c(=O)n(CC(=O)Nc3cccc(C(F)(F)F)c3)cnc2s1 | -11.0 | -1.3
CN(Cc1ccccc1)S(=O)(=O)c1cc(C(=O)Nc2ccc(Br)cc2)ccc1F | -6.0 | -7.8
COc1cc(N2Cc3ccccc3C2)ccc1/C=C(\C#N)C(=O)NCc1ccco1 | 18.0 | -2.4
O=S(=O)(Nc1ccc(N2CCOCC2)cc1)c1ccc(Cl)cc1 | 7.2 | -2.2
CC1=NN(c2cccc(Cl)c2)C(=O)/C1=C/c1ccc(Cl)c([N+](=O)[O-])c1 | 76.0* | 3.2
COc1cccc2sc(Nc3nnc(-c4cccs4)o3)nc12 | 75.6* | -264.9
Cc1ccc(N=Cc2cc(Br)cc(Cl)c2O)c(O)c1 | 38.0 | 1.2
CCOc1ccc(NS(=O)(=O)c2ccc3[nH]c4c(c3c2)CCCC4)cc1 | 91.4* | -0.6
CC(C)NC(=O)N1CCCC(c2cccc(C(=O)NCc3ccc(C(F)(F)F)cc3)c2)C1 (stereo unspecified) | 5.7 | -1.2
O=C1CCCC2=C1C(c1ccc(OCc3ccccc3F)c(Cl)c1)C1=C(CCCC1=O)N2 | -6.3 | -3.6
O=C(CN1N=C(c2ccc(Cl)cc2)CCC1=O)NCCc1ccc(Cl)cc1 | 42.0 | -14.9
SMILES | mHTT CaM bind | Pf apPOL inh
CC1=NN(c2ccccc2)C(=O)/C1=C/c1ccc[nH]1 | 81.0* | -10.5
COc1ccc(-n2c(=O)c3c4c(sc3n3c(SCc5ccccc5)nnc23)CCC4)cc1 | 5.1 | -1.7
Cn1ccc2c(N(c3ccccc3)C3CCCCC3)cc3c(c21)C1CCC3O1 (stereo unspecified) | 23.5 | -4.8
Cc1cccc(C(=O)Nc2c(C)nc3sccn3c2=O)c1 | -3.7 | 4.5
COc1ccccc1NC(=O)c1c(N)sc2c1CCCC2 | 30.7 | -4.5
COc1cc(NCc2ccccc2Cl)cc(OC)c1 | 75.3* | 3.2
Cc1ncc([N+](=O)[O-])n1-c1nc(N2CCOCC2)ncc1F | -1.0 | -0.9
C=CCn1c(SCC(=O)Nc2ccc(OC)cc2)nnc1C(c1ccccc1)c1ccccc1 | 17.2 | 97.4*
COc1cc(C2C(C#N)=C(N)OC(C)=C2C(C)=O)c([N+](=O)[O-])cc1OC (stereo unspecified) | 57.2* | -5.2
N#Cc1cc2c(N)c(C(=O)Nc3ccccc3Oc3ccccc3)sc2nc1N | 81.0* | -1.3
Cc1ccc(C(=O)NC(Nc2ccccc2C)C(Cl)(Cl)Cl)cc1 (stereo unspecified) | -6.0 | 0.3
Cc1cccc(NC(=O)N2CCC3(CC2)Nc2cc(F)ccc2-n2cccc23)c1C | 39.7 | -3.4
Cc1ccc(S(=O)(=O)N=Cc2ccc(F)cc2)cc1 | 23.0 | -0.5
